Sampled rows, rich in hits. Any-hit rate of the full collection: about 3%.
HIF-2a inh – HIF-2a reporter inhibitors, primary screen, luminescence, 786-0 RCC cells; 786-0 RCC cells HIF-2a reporter, luciferase luminescence, overnight; inhibition, % at 18.8 µM; 0.72% of 360,000 active; AID 624352, 2012;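 active = inhibition of the luminescence signal of 40% or more relative to plate controls, in a single-dose primary screen at 18.75 µM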
CF NFkB block – inhibitors of PAF-induced NF-kB signaling, primary screen, cell-based, GFP fluorescence, uHTS. KKLEB NF-kB-GFP reporter, GFP fluorescence overnight. inhibition, % at 5 µM. 0.86% of 360,000 active;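 active = at least 50% inhibition at 5 µM, scaled per plate between neutral and stimulator controls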;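 note: PAF is a Pseudomonas aeruginosa culture filtrate used as stimulus; plate controls were PAF-stimulated DMSO wells for no effect and unstimulated DMSO wells for full effect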
Peg3 promoter – Peg3 promoter-driven luciferase inhibitors, primary screen, cell-based, HeLa, luciferase luminescence; inhibition, % at 20 µM; AID 588405, 2011; 1.7% of 360,000 active; HeLa PEG-Prom luciferase reporter, overnight;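 active = inhibition of at least 50% at 20 µM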
LMP1 NFkB inh – EBV LMP1-driven NF-kappaB luciferase reporter inhibitors, primary screen, cell-based, luminescence, single point; 0.69% of 350,000 active; inhibition, % at 12.5 µM; LMP1-induced NF-kappaB luciferase reporter cells; in the data active = inhibition above about 41%; inconclusive = no clear call, values can overlap the other calls;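 note: 0% = neutral control wells and 100% = reference inhibitor control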
TRPM1 prom inh – inhibitors of MITF-dependent TRPM1 promoter reporter, primary screen, cell-based, SK-MEL-5, single point, luciferase; SK-MEL-5 TRPM1 promoter luciferase, 24 h; 0.83% of 330,000 active; inhibition, % at 12.5 µM; AID 488899, 2010;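 active = mean inhibition across replicates of 60% or more, whatever share of single replicates reaches that level; inconclusive = some that reach 60%, reason not given; inactive = mean inhibition across replicates below 60%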
KKLEB cytotox – cytotoxicity in KKLEB CF airway cells, primary screen, cytotoxicity control for CF NF-kB inhibitor project, cell-based, uHTS, fluorescence assay plates. activity change (cytotoxicity), % at 5 µM. KKLEB CF airway cells viability, ATPlite luminescence, overnight; stronger effect = lower value; cells stimulated with P. aeruginosa culture filtrate. 0.36% of 360,000 active;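 active = corrected activity change at or below -50% at 5 µM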
Starred values were filed as active, the others as inactive; ? = inconclusive; nt = no result given.

SMILES	HIF-2a inh	CF NFkB block	Peg3 promoter	LMP1 NFkB inh	TRPM1 prom inh	KKLEB cytotox
CN(C)c1ncnc2[nH]ncc12	6	18	2	-3	-4	-7
C[C@H]1[C@H](C)CC[C@]2(C(=O)O)CC[C@]3(C)C(=CC[C@@H]4[C@@]5(C)CC[C@H](O)C(C)(C)[C@@H]5CC[C@]43C)[C@H]12	5	7	53*	1	4	-3
COc1cccc(-c2oc3c(c2-c2ccc(OC)nc2)C(O)CCC3)c1 (stereo not drawn)	-49	nt	nt	nt	nt	nt
COc1ccc(C(=O)C(=O)N2CCC(c3ccccc3)CC2)cn1	-16	nt	nt	nt	nt	nt
Cc1cccc(C)c1N1C(=O)CCC(C)(C)C1=O	19	1	-1	50*	-4	-6
Cc1cn(CC(=O)NCc2nc3ccccc3[nH]2)c(=O)[nH]c1=O	0	nt	nt	nt	nt	nt
CCOc1ccc(OCCC(=O)OCC(=O)N2CCN(S(=O)(=O)c3ccc(Cl)cc3)CC2)cc1	30	84*	30	15	38	-13
CCOC(=O)N1CCC(n2c(=S)[nH]c3ccccc3c2=O)CC1	20	-3	-4	66*	-21	-1
CC(C)C[C@H]1CN=C(Nc2ccccc2)N1CC1CCC(C(C)(C)C)CC1 (stereo partly drawn)	4	43	103*	6	?	-41
COc1ccc(NC2=NCC(Cc3ccc(Br)cc3)S2)cc1 (stereo not drawn)	0	5	5	66*	59	-10
Cn1c(=O)c2c(nc(NCc3ccc4c(c3)OCO4)n2Cc2ccccc2)n(C)c1=O	15	5	28	4	4	5
COc1ccc(OC)c2[nH]c(C(=O)N/N=C/c3ccccc3O)cc12	3	-2	63*	23	60	-20
CS(=O)(=O)Nc1cccc2cccnc12	2	0	8	-11	12	-3
COc1ccc(-c2ccc3[nH]c4c(c3c2)CCN2C(=O)[C@@H]([C@H](C)O)[C@@H](N(C)C(=O)Nc3ccccc3)C[C@@H]42)cc1	-61	13	41	0	nt	-5
O=S(=O)(Nc1cc(Sc2ncn[nH]2)c(O)c2ccccc12)c1ccccc1	3	79*	-5	1	40	7
O=C(CNC1CCCC1)Nc1ccc(N2CCCCCC2)cc1	-6	-16	-1	0	-7	13
O=c1cc(C2CCCCC2)[nH]c(=O)[nH]1	-4	-4	-7	52*	-8	-2
O=C1/C(=C\c2cc([N+](=O)[O-])ccc2O)SC(=S)N1Cc1ccc(Cl)cc1	-18	11	97*	-3	7	-41
CC1(C(=O)NCc2ccc3c(c2)OCO3)CCN1C(=O)CC1CCCC1 (stereo not drawn)	-2	5	9	nt	nt	0
COc1cccc(S(=O)(=O)N(C)C[C@H]2OCc3cnnn3CCCC(=O)N([C@H](C)CO)C[C@H]2C)c1	-6	-28	-2	0	nt	-7
Cc1ccc(S(=O)(=O)N(CCCO)CC(O)CON=C2c3ccccc3-c3ccccc32)cc1 (stereo not drawn)	-15	17	52*	1	-12	-9
Cc1cc(C)c2c(N)c(C(=O)c3ccccc3)sc2n1	-61	-41	-21	nt	nt	6
CNC(=O)C[C@H]1C(=O)N(c2ccccc2)C[C@@H]1C	14	-16	11	5	nt	14
O=C1NC[C@H](CCCCN2C[C@H](Cc3ccccc3)N(CCc3ccccc3)C(=O)C2=O)N(CCC2CCCCC2)C1=O	-11	nt	nt	nt	nt	nt
CCOc1ccc(CN2C(=O)c3ccccc3C2=O)cc1C(=O)NC1CC(C)(C)NC(C)(C)C1	3	8	3	71*	14	17
SMILES	HIF-2a inh	CF NFkB block	Peg3 promoter	LMP1 NFkB inh	TRPM1 prom inh	KKLEB cytotox
Cc1[nH][nH]c(=O)c1C(c1c(C)[nH][nH]c1=O)c1cn(Cc2ccc(Cl)c(Cl)c2)c2ccccc12	-14	30	45	16	40	-15
COc1ccc(NC(=O)c2cccc3c2C(=O)c2ccc(-c4ccc(F)cc4OCc4ccccc4)cc2S3(=O)=O)cc1	-31	46	47	-7	3	-57*
O=C(CSc1nc2ccccc2c(=O)n1CCCN1CCOCC1)Nc1ccc(Br)cc1	-3	-14	-7	49*	-10	0
CCCCc1c(Cc2cccc(F)c2)ncn1CCc1ccccc1OC	-2	nt	nt	nt	nt	nt
C/C=C(\C)C(=O)NCCN1C2=NC[C@H](Cc3ccccc3)N2C[C@@H]1Cc1ccc(OC)cc1	10	-12	-16	5	-3	-1
O=C1C2C3C=CC(CC3)C2C(=O)N1c1ccccc1 (stereo not drawn)	15	5	8	3	11	2
Cc1ccccc1-c1csc(C(C)(O)c2ccc(F)c(F)c2)n1 (stereo not drawn)	-29	19	-4	nt	nt	1
COc1ccc(-c2c3c(nc4sc5c(Cl)nc(C)nc5c24)CCC3)cc1	-2	-6	109*	6	47	2
COCCCNCCOc1ccc(C(C)(C)c2ccccc2)cc1	9	4	25	-10	-9	-14
O=[N+]([O-])c1ccc(O)c(/C=N/Nc2ccccn2)c1	-100	69*	33	47*	65*	-65*
COC(=O)c1ccc2c(c1)C(NC(C)=O)CCc1cc(OC)c(OC)c(OC)c1-2 (stereo not drawn)	23	59*	-40	0	35	-13
Cc1ccccc1-n1c(SCC(=O)N/N=C/c2c(C)nn(-c3ccccc3)c2C)nc2ccccc2c1=O	15	-9	54*	6	9	19
CN(CC(=O)Nc1cccc(S(=O)(=O)N(C)c2ccccc2)c1)Cc1cccs1	17	4	9	-1	nt	-7
CCOC1=C2[C@H](c3ccccc3Cl)N(S(=O)(=O)c3ccc(C)cc3)C[C@H]2C(C#N)(C#N)C(C#N)(C#N)C1	61*	32	50	nt	nt	-14
N#Cc1cc(C(=O)c2ccccc2OCC(=O)Nc2ccccc2Cl)cn(C2CCCCC2)c1=O	18	-6	16	3	0	1
COc1ccc(/C=C2/SC(=S)N(CCCC(=O)N3CCN(C)CC3)C2=O)cc1	69*	4	5	5	9	3
COc1ccc(NC(=O)c2ccccn2)cc1	31	1	-1	52*	7	-14
Nc1nccnc1C(=O)OCC(=O)C12CC3CC(CC(C3)C1)C2	6	10	-24	6	-10	-6

Screening results as filed in PubChem.
